The source made the active and inactive calls. Rule for the calls: active = hit-call score of the fitted dose curve at least 0.9, where 1 is the maximum; inactive = score below 0.9.
Assay: CCTE_Shafer_MEA_acute_per_network_burst_spike_number_mean: CCTE's Neural Acute Assay for Average Number of Spikes in a Network Burst, Shafer Lab (AID 2284019)
Protocol: CCTE_Shafer_MEA_acute assay is conducted using Axion Biosystems 48 well microelectrode array (MEA) plates and Maestro recording system. Each well of the MEA plate contains a grid of 16 microelectrodes embedded in the culture surface. Electrically active cells, such as neurons, can be cultured over the electrodes, and electrical activity in these cells can be recorded extracellularly. The spontaneous firing of neurons is captured from each electrode on a microsecond timescale providing both temporally and spatially precise data. […] The CCTE_Shafer_MEA_acute assay uses primary cultures of rat cortical neurons. As these cultures mature over time, neural networks develop functional activity and form cohesive networks in which electrical activity can be highly coordinated. Baseline 40-minute recordings are made on days post-plating 13 or 15, followed by a secondary 40-minute recording after chemical exposure.CCTE_Shafer_MEA_acute_per_network_burst_spike_number_mean is a component of the CCTE_Shafer_MEA_acute assay. It measures the average number of spikes (action potential firings) in a network burst (temporally-clustered group of spikes across multiple electrodes) as the total number of spikes in a network burst divided by the number of network bursts during a recording in a microelectrode array (MEA) using Axion Biosystems Maestro 768 channel amplifier with the AxIS adaptive spike detector. The recordings before and after chemical treatment are used to calculate a percent change in the mean number of spikes in a network burst in each well.Data from the assay component CCTE_Shafer_MEA_acute_per_network_burst_spike_number_mean was analyzed into 1 assay endpoint. This assay endpoint, CCTE_Shafer_MEA_acute_per_network_burst_spike_number_mean, was analyzed in the negative analysis fitting direction relative to DMSO as the negative control and baseline of activity. Using a type of functional reporter, gain or loss-of-signal activity can be used to understand electrical activity.
Spontaneous activity in the cortical cultures was recorded using an Axion Biosystems Maestro 768 channel amplifier and Axion Integrated Studios (AxIS) v1.8 (or later) software. The amplifier recorded from all channels simultaneously (gain = 1200 x; sampling rate = 12.5 kHz/channel): raw signals were filtered with a Butterworth band-pass filter (300-5000 Hz), which filters out slower local field potentials leaving only fast potentials, i.e., "spikes", arising from extracellular currents associated with action potentials (Pine 2006; Wheeler and Nam 2011). On-line spike detection of filtered signals was conducted with the AxIS adaptive spike detector, using a threshold of 8x the root mean squared (rms) noise on each channel. Any electrodes with rms noise levels greater than 5 uV were grounded (e.g., no data were recorded). Once grounded, an electrode was grounded for the duration of the experiment. All recordings were conducted at 37 C. Wells were deemed usable if on the day of the exposure >/= 10 electrodes were active (defined as >/= 5 spikes/min). On DIV 13 or 15, a minimum of three wells from one cortical culture preparation were treated with each compound (0.03-40 uM). Prior to recording baseline activity, each mwMEA plate was placed in the Maestro at 37 C and allowed to sit for 20 min while firing rates stabilized. Baseline activity (40 min) was recorded before the addition of each compound. An additional 40 min of spontaneous activity was recorded in the presence of each compound. Changes in network parameters relative to baseline were assessed following compound treatment.

Row | Structure (SMILES) | outcome | AC50
1 | CCN(CC)CCO | inactive | –
2 | O=P(OCCCl)(OCCCl)OCCCl | inactive | –
3 | [Cl-].[Cl-].[Hg+2] | inactive | –
4 | Cc1cc(N=Nc2ccccc2C)ccc1N | inactive | –
5 | Cc1ccc(N)c(N)c1 | inactive | –
6 | ClC1=C(Cl)[C@]2(Cl)[C@H]3[C@H]([C@@H]4C=C[C@H]3C4)[C@@]1(Cl)C2(Cl)Cl | inactive | –
7 | Clc1ccc(C(c2ccc(Cl)cc2)C(Cl)(Cl)Cl)cc1 | inactive | –
8 | CCN(CC)N=O | inactive | –
9 | CC(C)(C)C(O)(CCc1ccc(Cl)cc1)Cn1cncn1 (stereo not given) | – | 1.22 µM (active)
10 | O=C(N[C@H](c1ccccc1)[C@@H]1CN2CCC1CC2)c1c(Cl)ccc(C(F)(F)F)c1Cl | inactive | –
11 | O=C(Oc1ccc(Br)cc1)N1CCN2CCC1CC2 | – | 20 µM (active)
12 | CC(C)(O)c1cnn2c(-c3ccc(F)c(-c4c(F)cccc4C#N)c3)cnc2n1 | inactive | –
13 | CC(C)COC(=O)c1ccccc1C(=O)OCC(C)C | – | 6.67 µM (active)
14 | CCCCOC(=O)c1ccccc1C(=O)OCc1ccccc1 | – | 2.58 µM (active)
15 | O=Cc1ccco1 | inactive | –
16 | CCCCCCCCn1sccc1=O | – | 3.28 µM (active)
17 | CCCCCOC(=O)c1ccccc1C(=O)OCCCCC | inactive | –
18 | CC(C)(OOC(C)(C)c1ccccc1)c1ccccc1 | inactive | –
19 | CCC[CH2][Sn]([Cl])([CH2]CCC)[CH2]CCC | inactive | –
20 | c1ccc(N=Nc2ccccc2)cc1 | inactive | –
21 | O=[N+]([O-])c1ccc(Oc2ccc(Cl)cc2Cl)cc1 | inactive | –
22 | C[N+](C)(C)CC1CO1 (stereo not given) | inactive | –
23 | N#CC(Br)Br | inactive | –
24 | Clc1ccc(C(c2ccc(Cl)cc2)C(Cl)Cl)cc1 | – | 2.37 µM (active)
25 | ClCCOCCCl | inactive | –
26 | c1ccc(NNc2ccccc2)cc1 | inactive | –
27 | O=[N+]([O-])C(Br)(CO)CO | inactive | –
28 | CCC(C)c1ccc(O)cc1 (stereo not given) | inactive | –
29 | ClC1=C(Cl)C2(Cl)C3C(Cl)C=CC3C1(Cl)C2(Cl)Cl (stereo not given) | – | 4.22 µM (active)
30 | COC(=O)Nc1nc2ccccc2[nH]1 | inactive | –
